Compounds with a hit are over-represented: about 3.1% of the library has one in this group of screens.
MEKK2wt PB1 HTS – raises or lowers MEK5 binding to wildtype human MEKK2 PB1 domain; AID 1531; binding response (% of control), % at 10 µM; Q9Y2U5; 290,000 compounds, 1.1% hits; bead flow cytometry, Alexa488-MEK5 binding to MEKK2 WT; actives lie on both sides; in the data active means binding response below about 67% or above about 130%
UBC13 inh – inhibitors of human UBC13 polyubiquitin chain formation; P61088; inhibition, % at 20 µM; AID 485273; TR-FRET; 330,000 compounds, 0.47% hits; in the data active means inhibition above about 45%, passing the limit was not always enough
Target sequence (P61088 whole entry, looked up): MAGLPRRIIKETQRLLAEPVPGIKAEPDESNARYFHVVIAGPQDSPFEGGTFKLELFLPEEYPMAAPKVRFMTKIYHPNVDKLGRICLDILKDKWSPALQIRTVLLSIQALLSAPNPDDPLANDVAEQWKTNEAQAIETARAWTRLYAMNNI
MEKK3 PB1 HTS – raises or lowers MEK5 binding to the human MEKK3 PB1 domain | Q99759 | 290,000 compounds, 1.4% hits | binding response (% of control), % at 10 µM | bead-based flow cytometry, Alexa488-MEK5 binding to MEKK3; actives lie on both sides; 0 = blocked by unlabeled MEK5, 100 = vehicle | AID 1529;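 active means binding response more than 3 SD above or below the average of its plate-row segment, actives on both sides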;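 further: Alexa488 bead fluorescence after subtracting the streptavidin-only scavenger bead signal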
PREPL inhibitor – inhibitors of human prolyl oligopeptidase-like enzyme PREPL | recombinant PREPL, fluorescence polarization activity-based probe | inhibition, % at 5.96 µM | 320,000 compounds, 0.68% hits | AID 2751; in the data active means inhibition above about 43%;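 further: 0% = enzyme with DMSO and 100% = wells lacking enzyme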
MEKK2mut PB1 HTS – signal of MEK5 binding to mutant human MEKK2 PB1 domain; bead flow cytometry, Alexa488-MEK5 binding to MEKK2 mutant; percent response, % at 10 µM; 290,000 compounds, 0.35% hits; AID 1530; in the data active means percent response above about 24%, passing the limit was not always enough
ATG4B inhibitor – blocks human ATG4B protease cleavage of LC3 substrate; AID 504462; 340,000 compounds, 0.51% hits; ATG4B cleavage of LC3-PLA2, NBD-HPC fluorescence, 1 h; Q9Y4P1; inhibition, % at 8.33 µM; in the data active means inhibition above about 40%
Target sequence (Q9Y4P1 whole entry, looked up): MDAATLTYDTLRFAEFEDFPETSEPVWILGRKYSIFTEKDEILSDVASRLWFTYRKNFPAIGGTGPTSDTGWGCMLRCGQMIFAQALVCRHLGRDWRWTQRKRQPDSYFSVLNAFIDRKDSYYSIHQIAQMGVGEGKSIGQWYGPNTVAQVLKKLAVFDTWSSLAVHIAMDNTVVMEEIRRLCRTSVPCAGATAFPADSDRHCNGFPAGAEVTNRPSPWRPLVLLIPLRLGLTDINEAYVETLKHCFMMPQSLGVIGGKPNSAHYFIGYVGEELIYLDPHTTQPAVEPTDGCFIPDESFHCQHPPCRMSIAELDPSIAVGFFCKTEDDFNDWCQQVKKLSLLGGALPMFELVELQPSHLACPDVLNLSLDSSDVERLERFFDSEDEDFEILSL
MEKK2wt confirm – raises or lowers MEK5 binding to wildtype human MEKK2, retest | shares compounds with MEKK3 PB1 HTS | bead flow cytometry, Alexa488-MEK5 binding to MEKK2 WT; actives lie on both sides | binding response (% of control), % at 10 µM | 5,900 compounds, 2.4% hits | AID 1892; in the data active means binding response below about 16% or above about 210%; inactive means in between
MEKK2mut confirm – signal of MEK5 binding to mutant human MEKK2, retest. shares compounds with MEKK3 PB1 HTS. bead flow cytometry, Alexa488-MEK5 binding to MEKK2 mutant. 5,900 compounds, 2% hits. percent response, % at 10 µM; in the data active means percent response mostly above about 71%, no sharp cut-off; inactive means mostly below about 38%;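 further: higher means compound restores mutant binding toward wildtype level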
MEKK3 confirm – MEKK3-MEK5 PB1 inhibition, single concentration confirmation; shares compounds with MEKK3 PB1 HTS; bead flow cytometry, Alexa488-MEK5 binding to MEKK3; stronger effect = lower value; binding response (% of control), % at 10 µM; 5,900 compounds, 1.8% hits; AID 1894;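 active means binding response below 72% of control, or above a set upper limit, though filed actives all read lower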;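 further: 100% = DMSO only wells and 0% = binding blocked by excess unlabeled MEK5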
Active calls of the source: *; . = not tested or not shown; [ ] = another dose, or the depositor's remark.

SMILES	MEKK2wt PB1 HTS	UBC13 inh	MEKK3 PB1 HTS	PREPL inhibitor	MEKK2mut PB1 HTS	ATG4B inhibitor	MEKK2wt confirm	MEKK2mut confirm	MEKK3 confirm
O=C(NC1=NCCS1)C1COc2ccccc2O1 (stereo unspecified)	-1.0*[inhibitor]	6	1.0*[inhibitor]	7	-8	5	98	1	99
COc1cc2c(cc1OC)CN(CC(=O)Nc1cccc(C(F)(F)F)c1)CC2	113	6	107	7	9	2	.	.	.
Clc1cccc(Cl)c1CO/N=C/c1cccs1	102	-12	100	-7	14	-11	.	.	.
CCOC(=O)C1=C(COC(=O)[C@@H]2CCCN2S(=O)(=O)c2ccc(C)cc2)NC(=O)NC1C (stereo partly specified)	103	2	99	14	8	8	.	.	.
COC(=O)CCC(=O)OC1(C)C(=O)C2=CN(CCc3c[nH]c4ccccc34)C(c3ccc(OC)cc3)=CC2=C(Br)C1=O (stereo unspecified)	88	-34	84	16	-3	3	.	.	.
COc1ccc(C(=O)OCC(=O)NCCc2ccc(F)cc2)cc1S(=O)(=O)N1CCOCC1	.	-4	.	12	.	-6	.	.	.
CCc1ccc(OCC(=O)Nc2ccc3[nH]ncc3c2)cc1	99	7	101	20	2	-1	.	.	.
COc1cc(NC(=O)CN2CCCCC2)c(C)cc1[N+](=O)[O-]	118	-4	104	-3	17	30	.	.	.
O=C(O)CCn1c(SCCc2ccccc2)nc2ccccc21	.	2	.	-6	.	2	.	.	.
Cc1ccc2c(c1)c1c(n2CC(O)Cn2c(C)nc3ccccc32)CCCC1 (stereo unspecified)	133	44	108	9	27*	-6	123	14	105
COc1ccc(S(=O)(=O)N2CCCC(C(=O)N3CCCC3)C2)cc1OC (stereo unspecified)	.	-23	.	3	.	3	.	.	.
CCOC(=O)c1ccc(NC(=O)CCc2nc(-c3ccccc3)no2)cc1	120	11	130*	-35	7	-16	106	2	104
CCCCN1C(=O)C(CC(=O)NCC)SC1=Nc1ccccc1 (stereo unspecified)	108	7	134*	2	6	-2	95	4	95
CC1(OC(=O)C2CCCC2)C(=O)C=C2C=C(c3ccsc3)N(Cc3ccccc3)C=C2C1=O (stereo unspecified)	118	-40	111	38	2	0	.	.	.
COc1ccc(-n2c(=S)[nH]c3cc(C(=O)Nc4cccc(C)c4)ccc3c2=O)cc1	105	-16	155*	-2	-1	6	101	4	103
Cc1ccc(NC(=S)N(Cc2ccco2)C2CCN(C(C)C)CC2)cc1	105	11	132*	1	1	30	104	5	99
CCC(CC)c1nnc(NC(=O)C2CSC3(C)CCC(=O)N23)s1 (stereo unspecified)	.	0	.	-3	.	-4	.	.	.
CC(C)c1ccc(NC(=O)COc2nnc(-c3cccs3)c(-c3cccs3)n2)cc1	112	-22	143*	0	7	3	92	1	94
CC1CCCCC1NC(=O)c1ccc(CNc2c(N3CCCC3)c(=O)c2=O)cc1 (stereo unspecified)	95	-4	93	1	-7	1	.	.	.
OCCNCc1cc(Br)ccc1OCc1ccc(F)cc1	106	10	103	-35	1	4	.	.	.
CCCCCCc1cc2cc(-c3nnc(-c4ccccc4O)o3)c(=O)oc2cc1O	71*[inhibitor]	-64	101	16	5	2	100	-1	108
O=C(COc1ccc(Cl)cc1)Nc1ccc2c(c1)CCC2	100	0	75*[inhibitor]	7	-1	10	98	-4	96
Cc1ccc(C(=O)NCCN2CCNC2=O)cc1	131	9	129*	2	28	-2	101	1	99
CN1CCN(CCCNC(=O)c2ccc(Cn3c(=S)[nH]c4ccc(Br)cc4c3=O)cc2)CC1	108	28	103	9	-1	-2	.	.	.
CC1CCN(S(=O)(=O)c2ccc(S(=O)(=O)NCC(=O)C(C)(C)C)cc2)CC1	32*[inhibitor]	-11	23*[inhibitor]	10	-22	-3	96	-7	99
SMILES	MEKK2wt PB1 HTS	UBC13 inh	MEKK3 PB1 HTS	PREPL inhibitor	MEKK2mut PB1 HTS	ATG4B inhibitor	MEKK2wt confirm	MEKK2mut confirm	MEKK3 confirm
Cc1nn(CC2CC2)c(=O)n1-c1cccc(Cl)c1	133	-14	154*	16	5	1	97	-5	98
COc1ccc(S(=O)(=O)N2CCCCCC2)cc1NC(=O)c1c2c(nc3ccccc13)CCN(Cc1ccccc1)C2	107	-5	105	15	-1	-16	.	.	.
O=C(Nn1c(O)c(C=C2N=c3ccccc3=N2)sc1=S)c1ccccc1Cl	58*[inhibitor]	-41	82	8	-26	-3	66	-27	89
O=C(COC(=O)Cc1ccsc1)Nc1ccc(Cl)c(S(=O)(=O)N2CCOCC2)c1	97	-14	91	15	-1	1	.	.	.
CN(C)CCCN1C(=O)C(O)=C(C(=O)c2cccs2)C1c1cccc([N+](=O)[O-])c1 (stereo unspecified)	1.0*[inhibitor]	-8	2.0*[inhibitor]	-4	-84	.	99	1	102
COc1ccc(/C=N/NC(=O)c2ccc(O)cc2O)cc1CSc1ccccn1	103	21	136*	-2	0	-1	97	-2	100
CCOc1ccc(S(=O)(=O)Oc2ccc3ccccc3c2)cc1	106	-10	148*	-25	0	3	98	-7	101
O=C(O)CCN1Cc2ccccc2C1=O	94	9	99	-6	-1	8	.	.	.
COc1ccc(S(=O)(=O)N2CCCC(C(=O)NCCN3CCOCC3)C2)cc1C (stereo unspecified)	98	-1	100	11	-5	-7	.	.	.
CC(OC(=O)c1c2c(nc3ccccc13)/C(=C\c1ccc3c(c1)OCO3)CCC2)C(=O)Nc1ccc(S(N)(=O)=O)cc1 (stereo unspecified)	107	.	105	.	-1	5	.	.	.
CC1(c2cccc(Br)c2)NC(=O)N(CC(=O)Nc2ccc(S(N)(=O)=O)cc2)C1=O (stereo unspecified)	95	3	102	-14	-3	-11	.	.	.
O=C(O)C(c1ccccc1)N1C(=O)/C(=C\c2ccc(-c3ccc(Br)cc3)o2)SC1=S (stereo unspecified)	65*[inhibitor]	-76	87	.	-14	23	76	-10	94
Cc1cc(-c2ccccc2)nc(=O)[nH]1	117	-21	130*	-8	3	-9	102	7	106
O=S(=O)(Cc1ccccc1)N1CCC(N2CCN(c3ccccc3)CC2)CC1	117	1	133*	5	5	-17	111	4	104
CCC1(c2ccc(Cl)cc2)NC(=S)N(c2ccccc2)N1 (stereo unspecified)	107	-1	128*	9	0	10	98	-2	99

High-throughput results: PubChem BioAssay, several laboratories
